An excerpt weighted towards active compounds, which were near 7.3% of everything screened.
FMDV inh: antivirals against foot and mouth disease virus; AID 1159524; FMDV antiviral cell-based qHTS; Potency, µM (doses to about 57.9 µM), without a hit: at the highest dose activity change, negative = inhibition, most hits filed as inhibitors; 410,000 tested, 1.2% active; calls by dose curve; tested in HEK293T cells; also: read-out not given here; potency is read from the fitted curve at half-maximal effect; nearly all actives have a fitted effect of over 45% in size
HCV inh: blocks hepatitis C virus | Huh7.5.1 HCVcc-Cre infection, luciferase reporter, 44 h | Potency, µM (titrated, usually from 41.8 µM), for inactives: at the highest dose activity change, negative = inhibition, usual class: inhibitors | 340,000 tested, 3.4% active | AID 651820; active = well fitted inhibition curve with a large enough effect; inconclusive = small, poorly fitted or top-dose-only effect, or another doubt; inactive = no such curve, though single readings can be large or run the other way; also: potency is read from the fitted curve at half-maximal effect
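1,000 cells/well; 4 h culture; + compound; + HCVcc-Cre (~0.5 moi); 44 h; luciferase substrate, RT 15 min; read 15 sec.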
HCMV antiviral: human cytomegalovirus inhibition; HFF cells, HCMV-luciferase reporter, 72 h; hits give low values; AID 1259415; 410,000 tested, 4.5% active; activity change, negative = inhibition, % at 57.5 µM; in the data active = activity change below about -60%; inconclusive = no clear call, values can overlap the other calls; inactive = above about -39%
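Two-dose cell screen: HFF monolayers treated with compounds and infected with luciferase-expressing HCMV at 1 PFU/cell, 72 h at 37C, then lysed for luciferase measurement.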
Vaccinia Venus: inhibitors of vaccinia virus (Venus reporter) | Vaccinia virus Venus reporter expression, fluorescence | Potency, µM (doses to about 36.5 µM), for inactives: at the highest dose activity change, negative = inhibition, most hits filed as inhibitors | 330,000 tested, 0.46% active; calls by dose curve; tested in A549 cells; also: potency is read from the fitted curve at half-maximal effect; nearly all actives have a fitted effect of over 30% in size
VACV mCherry inh: vaccinia inhibition (mCherry reporter); Vaccinia virus mCherry reporter infection, fluorescence; Potency, µM (series often up to 36.5 µM), for inactives: top-dose activity change, negative = inhibition, usual class: inhibitors; 310,000 tested, 0.63% active; AID 720579; calls by dose curve; tested in A549 cells; also: potency is read from the fitted curve at half-maximal effect; nearly all actives have a fitted effect of over 35% in size
An asterisk follows results filed as active; i = inactive; ? = inconclusive; / = no result given; + = active, no number; ! = a repeat was not active. % is scaled to controls: 0 for no effect and ±100 for the full control effect.

SMILES	FMDV inh	HCV inh	HCMV antiviral	Vaccinia Venus	VACV mCherry inh
COc1ccc(N2CCN(C(=O)CCC(=O)N3CCOc4ccc(C)cc43)CC2)cc1	-23%	-24%	?	-23%	-26%
CCC1(C2CCN(C(=O)c3ccc(C)c(C)c3)CC2)NC(=O)N(CCc2scnc2C)C1=O (configuration not stated)	12%	/	/	-7%	i
CC(C)(C)OC(=O)N1CCC(c2c(C(=O)NCC3CCN(C4CCCC4)C3)cnn2-c2ccccc2Cl)CC1 (configuration not stated)	-12%	-17%	-31	/	/
Nc1nc(-c2ccc(Cl)cc2)c(N=Nc2ccc(S(=O)(=O)N3CCOCC3)cc2)s1	?	11µM*	-28	-5%	-14%
CCOc1ccc(S(=O)(=O)N2CCCC2)c2ccccc12	?	/	-30	-15%	?
O=C1NC(=O)N(Cc2ccc(F)cc2)C(=O)/C1=C\C=C\c1ccco1	28µM*	?	-97*	38%	-11%
COc1ccc(CCNC(=O)c2cc(-c3ccc(Cl)cc3)on2)cc1OC	8%	/	-10	0%	-14%
COc1cc(OC)c(/C=N/N2CCN(c3ccccc3OC)CC2)c(OC)c1	-18%	-2%	-16	/	/
Cc1nnc(Nc2ccc(F)cc2)c2ccccc12	13%	-22%	19	-11%	-14%
Cc1ccc(S(=O)(=O)N2CCN(c3nc(-c4ccnnc4)nc4ccccc34)CC2)cc1	/	/	/	-12%	i
CCN(CC)CCCCN1c2ccccc2Oc2ccc(Cl)cc21	-24%	/	/	/	/
C[C@H]1Cn2cnc(C(=O)Nc3ccccc3)c2C(=O)N1	-17%	/	-27	?	-28%
O=C(Nc1nnc(C2=COCCO2)o1)c1cccc([N+](=O)[O-])c1	-16%	18%	13	-10%	-17%
CCCNC(=O)c1ccc(COc2ccc(Cl)cc2)o1	-23%	-17%	-7	/	/
CC(C)=N/N=c1\scc(C)n1Cc1ccco1	-10%	3%	45	2%	-2%
O=C(OCc1cc(=O)n2ccsc2n1)C1(c2ccccc2)CC1	-11%	/	-98*	-14%	-9%
CCOc1ccc(CCNC(=O)c2cnc3c(-c4ccc(F)cc4)c(C)nn3c2C)cc1OCC	-17%	/	16	-17%	-15%
CCOC(=O)CC1(NC(=O)c2cc(COc3cccc(OC)c3)on2)CCCCC1	-22%	10µM*	-35	/	/
O=C1CCC[C@@H]2[C@@H](Cc3ccccc3)[C@H](N3CCN(c4ccccc4)CC3)C[C@@H]3CCN1[C@@H]32	0%	26%	-80*	?	?
COCCCNC(=O)C(=O)NCC(c1ccc2c(c1)OCO2)N1CCOCC1 (configuration not stated)	0%	/	-113*	2%	-6%
Cc1ccc(C(=O)CSc2cc(C)nc(SCC(=O)c3ccccc3)n2)cc1	?	?	-15	-25%	/
CCCC#Cc1ccc2c(c1)O[C@H](CN(C)C(=O)CC1CC1)[C@H](C)CN([C@@H](C)CO)S2(=O)=O	57%	/	-29	?	-24%
Cc1ccccc1C(=O)Nc1nnc(SCc2cc(=O)c3c(C)ccc(C)c3[nH]2)s1	?	/	20	?	-23%
CCOC(=O)[C@]12Cc3c(cc(OC)c(OC)c3OC)[C@H]1N(CCC(=O)OC)C(=O)c1ccccc12	?	/	-108*	?	?
CC(=O)N1CCC[C@H]1C(=O)NCC1Cc2cc(-c3cccc(OC(F)(F)F)c3)ccc2O1 (some centres not stated)	-7%	/	/	-25%	-1%
SMILES	FMDV inh	HCV inh	HCMV antiviral	Vaccinia Venus	VACV mCherry inh
CCOc1ccccc1NC(=O)CCCc1nc2ccccc2c(=O)[nH]1	3%	-12%	-87*	/	/
CS(=O)(=O)c1ccc(C(=O)OCC(=O)N2CCCC2)cc1[N+](=O)[O-]	/	/	/	-15%	-3%
Cc1cccc(Nc2ncnc3ccc(Br)cc23)c1	-19%	-18%	-60*	?	-1%
CCOC(=O)c1ccc(NC(=O)COc2ccc(CNCCO)cc2OCC)cc1	-8%	8.9µM*	0	-9%	-14%
CCCCNc1c(-c2cccc(-c3ccc(OC)cc3)c2)nc2ccc(C)cn12	28µM*	?	3	?	13µM*
COc1cccc(-n2c(-c3ccco3)nc3c(cnn3-c3ccc(Cl)cc3)c2=O)c1	?	/	-67*	-16%	-24%
CN1CCCC(CC2c3ccccc3Sc3ccccc32)C1 (configuration not stated)	40µM*	2.8µM*	-27	-29%	-18%
COc1ccc(-c2cc(=O)oc3c(C)c(O)ccc23)cc1	-23%	-6%	-72*	/	/
O=C(N/N=C/c1c(O)ccc2ccccc12)c1[nH]ncc1Br	64%	?	-99*	?	2.5µM*
COc1ccc(NC(=S)N(CCCN2CCCC2)Cc2cccn2Cc2ccc(Cl)cc2)cc1Cl	-24%	?	-79*	/	/
CC(=O)N1c2ccc(S(=O)(=O)N3CCCC(C(=O)Nc4cc(C)cc(C)c4)C3)cc2CC1C (configuration not stated)	-18%	-29%	8	?	-20%
CS(=O)(=O)c1ccc(S(=O)CC(=O)Oc2ccc(Cl)cc2)c([N+](=O)[O-])c1 (configuration not stated)	35µM*	?	/	-10%	?
Cc1cccc(C)c1OCC(=O)N[C@@H](Cc1ccccc1)[C@@H](O)C[C@H](Cc1ccccc1)NC(=O)[C@H](C(C)C)N1CCCNC1=O	/	/	/	?	i
CCOC(=O)c1c(C)n(-c2ccccc2)c2ccc(OC(=O)c3cccc(C)c3)cc12	9%	/	-5	5%	-9%
CCOC(=O)c1cccc(NC(=O)C2CCN(S(=O)(=O)c3ccc4c(c3)oc(=O)n4C)CC2)c1	-15%	/	-103*	10%	7%
CCc1c(C#N)c(SCCC(=O)Nc2cccc(OC)c2)nc2c1C(=O)CC(C)(C)C2	-22%	10µM*	-21	-27%	/
Cc1ccc(S(=O)(=O)CC(=O)Nc2ccc(S(=O)(=O)Nc3ccccn3)cc2)cc1	53%	15%	9	/	/
CC(C)N1CCN(C(=O)c2cnn(-c3nccc(-c4ccc5c(c4)OCO5)n3)c2-c2ccco2)CC1	-4%	/	/	-24%	?
CN(C)C(=O)CCc1ccc2c3c([nH]c2c1)[C@]1(CCC2CCCC2)[C@@H](C(=O)N2CCOCC2)C[C@H](CC(=O)NCCN2CCOCC2)C(=O)N1CC3	7%	0.32µM*	-19	-8%	-11%
Cc1ccc(NC(=O)c2ccc(Nc3c([N+](=O)[O-])cc([N+](=O)[O-])cc3[N+](=O)[O-])cc2)cc1	13µM*	10µM*	-94*	?	-23%
O=c1nc2sc3ccccc3n2c(=O)n1-c1cccc(Cl)c1	72%	11µM*	/	-13%	-2%
Nc1ncnc2c1ncn2[C@@H]1O[C@H](CNC(=O)[C@@H](N)Cc2ccc(C(F)(F)F)cc2)[C@@H](O)[C@H]1O	-3%	-4%	-14	7%	-14%
O=S(=O)(c1ccccc1)c1nc(-c2ccc(F)cc2)oc1N1CCCCCC1	0%	/	-21	-8%	-21%
Cc1nnc(N2CCCC(C(=O)Nc3cccc(C(F)(F)F)c3)C2)c2nn(-c3ccccc3)c(C)c12 (configuration not stated)	-23%	/	-33	-20%	-29%
O=C(Nc1nc2c(cc3c4c(cccc42)CC3)s1)c1ccccc1Cl	16%	6.3µM*	?	-12%	-9%

Compound activity from PubChem BioAssay.
